About 7,900 targets were measured; listed, in parts, are those with a hit and a random draw of the rest. About 0.6% of all pairs of compound and target were hits.
Key:
Test in all cases: log2 fold change, soluble protein after heating vs DMSO (PISA); higher = thermal stabilisation; K562 cells, 10 uM, 30 min; active = over 0.2 and 3.5 SD of the protein, either way, in both replicates (recomputed)
[1] = compound: C1=CC=C(C=C1)[C@H](COC2=CC3=C(C=C2)NC(=O)N3)NC(=O)C4=CC=CN(C4=O)CC5=CC(=C(C=C5)F)F
How it was run: (§1)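 K562 cells at 2×10^6 cells/mL were given 10 μM compound for 30 min. Aliquots then went through 3 min of heating across 48°C-58°C, were pooled, and were extracted in PBS with 0.5% NP-40 at 4°C, and the supernatant after 21,000xg for 90 min was quantified by TMTpro 16plex LC-MS/MS with channel sums equalised. Thermal stability relative to control samples, from duplicates, is given as log2 fold change.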

[2] = compound: CC1=C(SC2=C1C(=N[C@H](C3=NN=C(N32)C)CC(=O)N)C4=CC=C(C=C4)Cl)C
How it was run: as §1

[3] = compound: CC1=C2C(=CC=C1)N=C(N(C2=O)C3=CC=CC=C3C)CN4C=NC5=C(N=CN=C54)N
How it was run: as §1

[4] = compound: Cc1sc2c(c1C)C(c1ccc(Cl)cc1)=N[C@@H](CC(=O)OC(C)(C)C)c1nnc(C)n1-2
How it was run: as §1

[5] = compound: c1ccc([C@@H]2C[C@H]2NC2CCNCC2)cc1
How it was run: as §1

Measured: log2 fold change

LPCAT3 (UniProt Q6P1A2)
UniProt Q6P1A2, sequence (Q6P1A2 whole entry, looked up): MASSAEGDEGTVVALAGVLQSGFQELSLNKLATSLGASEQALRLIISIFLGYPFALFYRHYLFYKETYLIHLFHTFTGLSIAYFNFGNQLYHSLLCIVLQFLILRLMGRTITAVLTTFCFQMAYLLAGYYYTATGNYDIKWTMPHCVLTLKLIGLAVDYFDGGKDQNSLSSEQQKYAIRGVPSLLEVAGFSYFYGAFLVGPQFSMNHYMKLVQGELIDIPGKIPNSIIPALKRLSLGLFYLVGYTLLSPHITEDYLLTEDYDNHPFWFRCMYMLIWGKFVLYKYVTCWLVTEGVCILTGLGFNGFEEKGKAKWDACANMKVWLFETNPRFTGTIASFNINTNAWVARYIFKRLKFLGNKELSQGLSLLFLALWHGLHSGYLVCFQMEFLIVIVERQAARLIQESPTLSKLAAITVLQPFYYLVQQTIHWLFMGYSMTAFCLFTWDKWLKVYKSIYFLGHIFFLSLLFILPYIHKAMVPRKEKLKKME
inactive: [1] 0.019 | [2] 0.071 | [3] -0.011 | [4] -0.093 | [5] -0.052

LUC7L3 (UniProt O95232)
UniProt O95232, sequence (O95232 whole entry, looked up): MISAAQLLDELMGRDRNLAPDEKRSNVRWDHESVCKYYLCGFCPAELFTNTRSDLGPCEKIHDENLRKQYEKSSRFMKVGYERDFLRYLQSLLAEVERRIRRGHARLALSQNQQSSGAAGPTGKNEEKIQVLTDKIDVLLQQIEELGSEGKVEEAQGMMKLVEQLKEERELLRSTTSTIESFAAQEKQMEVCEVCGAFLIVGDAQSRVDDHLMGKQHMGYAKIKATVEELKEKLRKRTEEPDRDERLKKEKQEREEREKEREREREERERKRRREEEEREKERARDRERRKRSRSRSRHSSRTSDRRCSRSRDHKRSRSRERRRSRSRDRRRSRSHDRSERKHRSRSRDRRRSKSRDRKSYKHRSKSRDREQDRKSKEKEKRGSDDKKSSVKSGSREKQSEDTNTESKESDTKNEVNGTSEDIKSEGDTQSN
inactive: [1] 0.002 | [2] -0.021 | [3] 0.023 | [4] 0.021 | [5] 0.028

KIFBP (UniProt Q96EK5)
inactive: [1] -0.075 | [2] 0.025 | [3] 0.06 | [4] -0.058 | [5] 0.005

MAPKAPK2 (UniProt P49137)
inactive: [1] -0.047 | [2] 0.064 | [3] 0.012 | [4] 0.013 | [5] -0.056

MAST4 (UniProt O15021)
inactive: [1] -0.081 | [2] 0.037 | [3] 0.061 | [4] -0.002 | [5] -0.041

ILK (UniProt Q13418)
inactive: [1] -0.081 | [2] 0.017 | [3] 0.132 | [4] 0.053 | [5] -0.087

MAGEC2 (UniProt Q9UBF1)
inactive: [1] 0.043 | [2] -0.069 | [3] 0.005 | [4] 0.009 | [5] 0.054

KIF3B (UniProt O15066)
inactive: [1] -0.068 | [2] -0.014 | [3] 0.028 | [4] 0.09 | [5] -0.054

LARP7 isoform 3 (UniProt Q4G0J3)
inactive: [1] 0.018 | [2] -0.032 | [3] 0.045 | [4] -0.048 | [5] 0.027

LMF2 (UniProt Q9BU23)
inactive: [1] -0.001 | [2] -0.013 | [3] 0.097 | [4] -0.012 | [5] -0.053

MAPK9 (UniProt P45984)
inactive: [1] 0.015 | [2] 0.015 | [3] 0.039 | [4] -0.042 | [5] 0.004

LSR (UniProt Q86X29)
inactive: [1] -0.016 | [2] 0.033 | [3] 0.006 | [4] -0.034 | [5] 0.015

MAP2K7 isoform 4 (UniProt O14733)
inactive: [1] -0.009 | [2] 0.029 | [3] 0.065 | [4] 0.013 | [5] 0.044

LPGAT1 (UniProt Q92604)
UniProt Q92604, sequence (Q92604 whole entry, looked up): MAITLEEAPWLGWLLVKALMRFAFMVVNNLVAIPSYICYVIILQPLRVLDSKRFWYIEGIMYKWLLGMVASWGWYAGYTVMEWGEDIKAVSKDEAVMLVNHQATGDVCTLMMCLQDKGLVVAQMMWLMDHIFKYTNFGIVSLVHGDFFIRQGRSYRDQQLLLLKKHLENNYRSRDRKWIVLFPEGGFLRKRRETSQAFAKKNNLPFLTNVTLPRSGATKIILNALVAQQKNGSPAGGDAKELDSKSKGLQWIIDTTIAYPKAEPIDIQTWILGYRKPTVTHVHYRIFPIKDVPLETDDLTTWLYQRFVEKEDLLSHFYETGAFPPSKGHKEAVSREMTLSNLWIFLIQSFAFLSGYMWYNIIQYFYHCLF
inactive: [1] -0.068 | [2] -0.136 | [3] -0.02 | [4] 0.086 | [5] 0.074

LNPEP (UniProt Q9UIQ6)
inactive: [1] 0.066 | [2] 0.061 | [3] 0.001 | [4] -0.016 | [5] 0.046

MFSD11 (UniProt O43934)
inactive: [1] 0.04 | [2] 0.11 | [3] 0.104 | [4] -0.03 | [5] -0.049

LRRFIP1 (UniProt Q32MZ4)
UniProt Q32MZ4, sequence (Q32MZ4 whole entry, looked up): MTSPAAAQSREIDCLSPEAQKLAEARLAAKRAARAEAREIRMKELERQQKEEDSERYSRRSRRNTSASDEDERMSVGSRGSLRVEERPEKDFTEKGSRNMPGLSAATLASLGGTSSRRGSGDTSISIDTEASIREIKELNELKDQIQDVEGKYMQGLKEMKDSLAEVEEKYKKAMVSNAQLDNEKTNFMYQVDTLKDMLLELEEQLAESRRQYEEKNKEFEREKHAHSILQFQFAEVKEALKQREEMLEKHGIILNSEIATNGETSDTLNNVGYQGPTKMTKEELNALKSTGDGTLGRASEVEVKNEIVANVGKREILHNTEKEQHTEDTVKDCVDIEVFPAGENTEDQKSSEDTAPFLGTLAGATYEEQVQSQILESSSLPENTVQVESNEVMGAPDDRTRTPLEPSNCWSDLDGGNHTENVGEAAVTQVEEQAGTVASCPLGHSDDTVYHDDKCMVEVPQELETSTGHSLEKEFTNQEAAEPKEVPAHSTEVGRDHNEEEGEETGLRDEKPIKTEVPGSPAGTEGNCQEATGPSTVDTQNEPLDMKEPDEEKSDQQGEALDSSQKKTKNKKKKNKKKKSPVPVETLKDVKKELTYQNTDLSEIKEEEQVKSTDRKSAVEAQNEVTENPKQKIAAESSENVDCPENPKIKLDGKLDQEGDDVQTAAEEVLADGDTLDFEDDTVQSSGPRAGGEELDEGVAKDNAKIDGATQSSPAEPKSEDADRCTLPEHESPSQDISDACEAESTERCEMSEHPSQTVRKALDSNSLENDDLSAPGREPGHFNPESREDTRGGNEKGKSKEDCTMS
inactive: [1] 0.019 | [2] 0.036 | [3] -0.016 | [4] 0.023 | [5] 0.011

MAP4K4 isoform 3 (UniProt O95819)
UniProt O95819, sequence (O95819 whole entry, looked up): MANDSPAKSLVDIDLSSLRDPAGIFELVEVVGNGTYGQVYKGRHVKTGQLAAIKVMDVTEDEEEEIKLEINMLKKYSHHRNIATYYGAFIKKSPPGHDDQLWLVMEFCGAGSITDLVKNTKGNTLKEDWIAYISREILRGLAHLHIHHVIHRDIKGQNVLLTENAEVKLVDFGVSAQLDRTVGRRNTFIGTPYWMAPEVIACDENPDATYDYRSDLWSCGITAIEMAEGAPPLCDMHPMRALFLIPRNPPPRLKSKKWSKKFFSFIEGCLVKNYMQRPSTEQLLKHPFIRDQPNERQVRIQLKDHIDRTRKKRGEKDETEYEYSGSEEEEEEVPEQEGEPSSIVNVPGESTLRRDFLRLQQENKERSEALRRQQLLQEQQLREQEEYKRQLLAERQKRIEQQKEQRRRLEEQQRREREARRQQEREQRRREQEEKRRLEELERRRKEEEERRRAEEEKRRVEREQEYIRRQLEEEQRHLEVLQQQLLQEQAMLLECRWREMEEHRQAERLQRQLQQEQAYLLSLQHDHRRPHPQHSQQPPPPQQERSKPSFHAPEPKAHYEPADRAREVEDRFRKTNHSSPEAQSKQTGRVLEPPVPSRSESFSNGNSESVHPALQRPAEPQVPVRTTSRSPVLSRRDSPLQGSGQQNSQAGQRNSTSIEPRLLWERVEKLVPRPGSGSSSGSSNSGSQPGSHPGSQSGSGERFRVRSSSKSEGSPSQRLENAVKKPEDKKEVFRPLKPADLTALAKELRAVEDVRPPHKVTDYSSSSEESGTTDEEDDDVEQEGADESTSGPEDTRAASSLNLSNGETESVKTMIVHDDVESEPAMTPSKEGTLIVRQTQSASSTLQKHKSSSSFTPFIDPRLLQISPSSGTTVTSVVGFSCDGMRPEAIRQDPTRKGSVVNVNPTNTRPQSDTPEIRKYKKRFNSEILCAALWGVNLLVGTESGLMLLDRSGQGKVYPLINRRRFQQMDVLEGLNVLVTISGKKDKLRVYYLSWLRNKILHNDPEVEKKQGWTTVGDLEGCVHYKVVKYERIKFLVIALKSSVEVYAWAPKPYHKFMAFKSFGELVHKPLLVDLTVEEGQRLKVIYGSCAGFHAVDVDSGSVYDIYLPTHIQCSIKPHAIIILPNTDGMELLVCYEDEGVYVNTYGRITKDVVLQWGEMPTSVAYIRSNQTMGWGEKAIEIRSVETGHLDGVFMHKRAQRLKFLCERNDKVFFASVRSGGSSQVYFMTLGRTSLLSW
inactive: [1] 0.009 | [2] 0.032 | [3] 0.044 | [4] 0.04
active: [5] 0.264

KIF1B isoform 4 (UniProt O60333)
inactive: [1] -0.035 | [2] 0.027 | [3] 0.042 | [4] -0.025 | [5] -0.048

KLC2 (UniProt Q9H0B6)
inactive: [1] -0.046 | [2] 0.085 | [3] 0.118 | [4] 0.032 | [5] 0

MDN1 (UniProt Q9NU22)
inactive: [1] -0.08 | [2] 0.041 | [3] 0.059 | [4] -0.054 | [5] -0.049

LTN1 isoform 3 (UniProt O94822)
inactive: [1] -0.058 | [2] 0.015 | [3] 0.08 | [4] -0.003 | [5] -0.005

KIF13A (UniProt Q9H1H9)
inactive: [1] 0.022 | [2] 0.039 | [3] 0.054 | [4] -0.059 | [5] -0.027

MDC1 (UniProt Q14676)
inactive: [1] -0.005 | [2] -0.045 | [3] -0.092 | [4] 0.068 | [5] 0.04

MFSD5 isoform 2 (UniProt Q6N075)
inactive: [1] 0.071 | [2] 0.08 | [3] 0.112 | [4] -0.049 | [5] -0.055

MAP4 (UniProt P27816)
inactive: [1] 0.028 | [2] -0.017 | [3] -0.058 | [4] 0.003 | [5] 0.037

ILRUN (UniProt Q9H6K1)
inactive: [1] 0.029 | [2] 0.031 | [3] 0.119 | [4] 0.014 | [5] -0.009

MAPK14 (UniProt Q16539)
inactive: [1] -0.01 | [2] 0.153 | [3] 0.061 | [4] -0.03 | [5] -0.089

LARP4 isoform 4 (UniProt Q71RC2)
inactive: [1] 0.069 | [2] -0.071 | [3] 0 | [4] 0.093 | [5] 0.036

MAPKAPK5 (UniProt Q8IW41)
inactive: [1] 0.042 | [2] 0.001 | [3] 0.015 | [4] -0.069 | [5] -0.009

MFF (UniProt Q9GZY8)
inactive: [1] -0.013 | [2] 0.041 | [3] 0.064 | [4] -0.017 | [5] -0.001

KDELR2 (UniProt P33947)
inactive: [1] -0.038 | [2] -0.015 | [3] 0.076 | [4] -0.137 | [5] 0.115

LIMA1 isoform 4 (UniProt Q9UHB6)
inactive: [1] 0.002 | [2] 0.014 | [3] -0.002 | [4] -0.028 | [5] 0.034

MAPKAPK3 (UniProt Q16644)
inactive: [1] -0.122 | [2] 0.013 | [3] 0.027 | [4] -0.034 | [5] -0.109

MAN2B2 (UniProt Q9Y2E5)
inactive: [1] 0.097 | [3] 0.096 | [4] 0.074

MELK (UniProt Q14680)
inactive: [1] 0.044 | [2] -0.057 | [4] 0.197 | [5] -0.057

LRRFIP1 isoform 4 (UniProt Q32MZ4)
inactive: [2] -0.204 | [5] 0.009

KIZ (UniProt Q2M2Z5)
inactive: [2] -0.082 | [5] 0.453

LRBA, A0A494BZW2
inactive: [1] 0.002 | [2] 0.048 | [4] 0.113 | [5] 0.014

LSR isoform 3 (UniProt Q86X29)
inactive: [2] -0.073 | [4] -0.067 | [5] -0.101

MAML1 (UniProt Q92585)
inactive: [2] 0.018 | [3] 0.15 | [5] 0.077

MCOLN3 (UniProt Q8TDD5)
inactive: [1] -0.075 | [4] 0.039

LEPROT (UniProt O15243)
inactive: [2] -0.022 | [4] -0.235 | [5] 0.112

MAP3K20 isoform 2 (UniProt Q9NYL2)
inactive: [4] -0.033

IGFBP3 isoform 2 (UniProt P17936)
inactive: [2] -0.081 | [3] 0.034 | [4] -0.083 | [5] 0.057

MAP4K2 (UniProt Q12851)
inactive: [1] -0.08 | [2] 0.063 | [4] -0.057 | [5] 0

IP6K1 (UniProt Q92551)
UniProt Q92551, sequence (Q92551 whole entry, looked up): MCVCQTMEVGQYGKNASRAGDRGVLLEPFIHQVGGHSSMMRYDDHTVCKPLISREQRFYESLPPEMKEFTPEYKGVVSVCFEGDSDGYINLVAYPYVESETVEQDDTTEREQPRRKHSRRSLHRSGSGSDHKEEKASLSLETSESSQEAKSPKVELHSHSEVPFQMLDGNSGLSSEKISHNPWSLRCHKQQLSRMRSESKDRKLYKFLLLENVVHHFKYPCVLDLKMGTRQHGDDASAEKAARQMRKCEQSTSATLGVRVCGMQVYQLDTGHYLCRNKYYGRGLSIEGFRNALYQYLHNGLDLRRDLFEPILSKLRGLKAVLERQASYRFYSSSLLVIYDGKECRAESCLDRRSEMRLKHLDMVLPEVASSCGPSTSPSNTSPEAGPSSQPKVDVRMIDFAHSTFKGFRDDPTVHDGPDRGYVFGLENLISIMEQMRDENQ
inactive: [1] 0.053 | [2] 0.059 | [4] 0.194 | [5] -0.135

LYN isoform 2 (UniProt P07948)
inactive: [2] 0.018 | [3] -0.097 | [5] 0.033

MED12 isoform 2 (UniProt Q93074)
inactive: [1] -0.002 | [4] -0.434

MFSD12 isoform 3 (UniProt Q6NUT3)
inactive: [2] 0.026 | [4] -0.129 | [5] 0.135

MAPK11 (UniProt Q15759)
inactive: [4] -0.014

KIF13A isoform 4 (UniProt Q9H1H9)
inactive: [2] 0.031 | [5] -0.367

MAPRE3 isoform 2 (UniProt Q9UPY8)
inactive: [2] 0.033 | [4] 0.279 | [5] 0.017

ING5 (UniProt Q8WYH8)
UniProt Q8WYH8, sequence (Q8WYH8 whole entry, looked up): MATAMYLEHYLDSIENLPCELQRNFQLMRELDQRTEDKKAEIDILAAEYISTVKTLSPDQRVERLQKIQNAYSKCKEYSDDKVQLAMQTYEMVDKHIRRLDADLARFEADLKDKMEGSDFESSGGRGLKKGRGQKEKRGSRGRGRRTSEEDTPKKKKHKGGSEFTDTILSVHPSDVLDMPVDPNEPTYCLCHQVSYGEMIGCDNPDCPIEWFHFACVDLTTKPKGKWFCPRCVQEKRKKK
inactive: [2] 0.051 | [4] 0.036 | [5] -0.037

ITPRID2 (UniProt P28290)
inactive: [3] 0.106

INTS5 (UniProt Q6P9B9)
UniProt Q6P9B9, sequence (Q6P9B9 whole entry, looked up): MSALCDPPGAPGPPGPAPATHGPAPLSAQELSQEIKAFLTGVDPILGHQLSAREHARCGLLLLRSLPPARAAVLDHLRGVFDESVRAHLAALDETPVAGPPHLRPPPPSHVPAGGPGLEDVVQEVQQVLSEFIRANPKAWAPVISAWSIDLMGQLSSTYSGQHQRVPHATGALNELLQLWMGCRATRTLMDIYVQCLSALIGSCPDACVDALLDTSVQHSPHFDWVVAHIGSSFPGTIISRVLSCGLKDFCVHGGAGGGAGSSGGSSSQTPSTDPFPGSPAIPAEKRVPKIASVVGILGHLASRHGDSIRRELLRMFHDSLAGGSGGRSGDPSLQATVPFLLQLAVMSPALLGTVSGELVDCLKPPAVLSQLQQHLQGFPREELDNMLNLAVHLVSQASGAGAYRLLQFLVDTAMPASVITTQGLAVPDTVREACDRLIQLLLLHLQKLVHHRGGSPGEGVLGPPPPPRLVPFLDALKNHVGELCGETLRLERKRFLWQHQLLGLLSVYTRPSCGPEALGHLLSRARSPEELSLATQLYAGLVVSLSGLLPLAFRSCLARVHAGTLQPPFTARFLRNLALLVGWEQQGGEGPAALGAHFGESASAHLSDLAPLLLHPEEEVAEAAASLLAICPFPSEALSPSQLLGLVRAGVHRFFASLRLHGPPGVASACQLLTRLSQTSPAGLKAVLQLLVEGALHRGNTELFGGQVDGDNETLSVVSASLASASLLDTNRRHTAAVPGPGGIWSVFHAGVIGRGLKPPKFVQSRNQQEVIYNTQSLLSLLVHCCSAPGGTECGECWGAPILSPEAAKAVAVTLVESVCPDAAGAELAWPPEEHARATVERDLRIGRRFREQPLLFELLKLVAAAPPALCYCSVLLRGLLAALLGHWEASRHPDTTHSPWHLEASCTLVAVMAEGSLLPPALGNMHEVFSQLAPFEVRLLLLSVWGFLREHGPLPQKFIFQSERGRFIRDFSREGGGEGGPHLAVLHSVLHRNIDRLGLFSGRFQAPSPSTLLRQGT
inactive: [1] -0.091 | [3] 0.052 | [4] 0.065

MAP2K5 (UniProt Q13163)
inactive: [2] 0.053 | [5] -0.034

IGFBP6 (UniProt P24592)
inactive: [2] 0.018 | [3] 0.011 | [5] 0.01

MAP4K4 isoform 6 (UniProt O95819)
inactive: [2] 0.177 | [3] 0.049 | [4] -0.037 | [5] 0.076

MED17 (UniProt Q9NVC6)
inactive: [2] -0.031 | [3] 0.038 | [4] 0.032 | [5] -0.011

LSR (UniProt M0QZL9)
inactive: [3] 0.054
